In PMC4336329 (PLoS ONE, 2015):
In all, about 310,000 compounds went through this assay and about 2,200 (0.71%) showed an effect of 50% or more. The effect is printed as a negative number. Shown is part of a subset that was picked to be rich in strong results.

What follows are molecules tested against human ether-à-go-go-related gene (hERG) potassium channel (human, UniProt Q12809) (assay: primary screen, population patch clamp on CHO cells stably expressing hERG; higher = less effect of the substance).
Sequence of human ether-à-go-go-related gene (hERG) potassium channel (Q12809 whole entry, looked up): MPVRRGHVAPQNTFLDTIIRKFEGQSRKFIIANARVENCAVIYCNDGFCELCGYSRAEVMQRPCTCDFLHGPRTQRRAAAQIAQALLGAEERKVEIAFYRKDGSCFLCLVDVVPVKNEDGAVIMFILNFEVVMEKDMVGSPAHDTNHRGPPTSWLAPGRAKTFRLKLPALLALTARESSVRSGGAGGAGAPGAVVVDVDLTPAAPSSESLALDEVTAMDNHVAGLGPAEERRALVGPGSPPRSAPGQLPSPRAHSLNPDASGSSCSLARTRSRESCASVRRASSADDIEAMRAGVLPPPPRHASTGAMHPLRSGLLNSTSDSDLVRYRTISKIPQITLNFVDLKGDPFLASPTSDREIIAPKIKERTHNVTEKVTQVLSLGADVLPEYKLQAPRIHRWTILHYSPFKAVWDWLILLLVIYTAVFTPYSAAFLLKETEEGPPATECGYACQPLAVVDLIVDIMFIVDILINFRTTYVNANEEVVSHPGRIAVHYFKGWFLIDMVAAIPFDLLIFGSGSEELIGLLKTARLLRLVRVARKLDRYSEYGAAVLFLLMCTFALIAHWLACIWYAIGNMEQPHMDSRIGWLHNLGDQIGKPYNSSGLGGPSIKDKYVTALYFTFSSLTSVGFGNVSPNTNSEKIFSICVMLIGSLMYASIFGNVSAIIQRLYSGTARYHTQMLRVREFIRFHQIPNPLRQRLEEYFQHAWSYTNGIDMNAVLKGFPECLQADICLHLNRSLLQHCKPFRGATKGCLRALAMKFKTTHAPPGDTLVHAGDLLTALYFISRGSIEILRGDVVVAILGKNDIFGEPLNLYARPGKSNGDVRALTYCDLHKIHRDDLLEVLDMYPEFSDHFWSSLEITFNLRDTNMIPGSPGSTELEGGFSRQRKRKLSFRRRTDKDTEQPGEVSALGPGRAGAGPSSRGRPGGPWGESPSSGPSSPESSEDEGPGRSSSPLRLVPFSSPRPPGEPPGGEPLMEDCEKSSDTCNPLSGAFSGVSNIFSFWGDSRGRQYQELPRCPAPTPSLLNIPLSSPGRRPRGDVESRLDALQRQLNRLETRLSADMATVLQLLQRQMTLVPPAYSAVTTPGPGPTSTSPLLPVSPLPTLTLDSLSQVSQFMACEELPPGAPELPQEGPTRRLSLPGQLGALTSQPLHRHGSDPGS

Question: How did the “hERG current change (%, negative = inhibition) at 1uM” value turn out when CC1CC(C)CN(S(=O)(=O)c2ccc(Oc3ccc([N+](=O)[O-])cc3)cc2)C1 (centres unmarked) was run?
Answer: 14.4%

Question: CCOc1ccc(S(=O)(=O)NN=C2CCN(C(C)=O)CC2)cc1 was tested. Which “hERG current change (%, negative = inhibition) at 1uM” value did it give?
Answer: 2.55%

Question: Which “hERG current change (%, negative = inhibition) at 1uM” value does the source give for O=C1C2CCCCN2C(=O)N1CCCN1CCN(c2ccc(F)cc2)CC1 (centres unmarked) here?
Answer: -3.12%

Question: With CCCN(CCC)CCCNC(=O)c1cn(CC)c2ccc(S(=O)(=O)N(C)C3CCCCC3)cc2c1=O as the molecule, how does the “hERG current change (%, negative = inhibition) at 1uM” value read?
Answer: -46.1%

Question: How did the “hERG current change (%, negative = inhibition) at 1uM” value turn out when COc1cc(SC#N)ccc1N=Cc1c(C)[nH]n(-c2cccc3ccccc23)c1=O was run?
Answer: 13.4%

Question: O=C(Nc1ccnn1C1CCN(CCCC2CCCC2)CC1)c1ccccc1 was tested. Which “hERG current change (%, negative = inhibition) at 1uM” value did it give?
Answer: -60.9%

Question: CSc1nn(-c2ccc(C(=O)OC(C(=O)NC(N)=O)C(C)C)cc2)c(=S)s1 (centres unmarked) was tested. Which “hERG current change (%, negative = inhibition) at 1uM” value did it give?
Answer: 9.82%

Question: For Cc1c(C(=O)N2CCN(c3ncccn3)CC2)oc2ccc(Cl)cc12, which “hERG current change (%, negative = inhibition) at 1uM” value is on record?
Answer: 2.57%

Question: COc1cccc(CN(C(=O)CN2C(=O)c3ccccc3S2(=O)=O)C(C(=O)NCC2CCCO2)c2ccco2)c1 (centres unmarked) was tested. Which “hERG current change (%, negative = inhibition) at 1uM” value did it give?
Answer: -50.1%

Question: For CC(C)Cc1cc(C(=O)O)n[nH]1, which “hERG current change (%, negative = inhibition) at 1uM” value is on record?
Answer: 5.43%

Question: For CCOC(=O)c1cccc(Nc2ncnc3ccc(C)cc23)c1, which “hERG current change (%, negative = inhibition) at 1uM” value is on record?
Answer: -3.73%

Question: For CC12CC3(C)CC(C)(C1)CC(C(=O)NCC(=O)O)(C2)C3, which “hERG current change (%, negative = inhibition) at 1uM” value is on record?
Answer: 19.5%

Question: With COc1ccc(C(=O)Nc2ccc(C(=O)N3CCOCC3)cc2)cc1OC as the molecule, how does the “hERG current change (%, negative = inhibition) at 1uM” value read?
Answer: 11.3%

Question: How did the “hERG current change (%, negative = inhibition) at 1uM” value turn out when Cc1cccc(-n2c(SCC(=O)N(C)C3CCS(=O)(=O)C3)nc3ccccc3c2=O)c1C (centres unmarked) was run?
Answer: 13.9%

Question: Which “hERG current change (%, negative = inhibition) at 1uM” value does the source give for O=C(CN1CCN(CCO)CC1)Nc1ccc(Cl)cc1C(=O)c1ccccc1 here?
Answer: -80.7%

Question: C[C@@H](C(=O)OCC(=O)NCCc1ccc(S(N)(=O)=O)cc1)N1C(=O)C2CCCCC2C1=O (some centres unmarked) was tested. Which “hERG current change (%, negative = inhibition) at 1uM” value did it give?
Answer: 12%

Question: With CCN(CC)CCOc1nnc(-c2ccc(OC)cc2)c2ccccc12 as the molecule, how does the “hERG current change (%, negative = inhibition) at 1uM” value read?
Answer: -25.1%

Question: For CNC(=O)c1ccccc1NC(=O)C1CC(=O)N(c2ccc(OC)cc2)C1 (centres unmarked), which “hERG current change (%, negative = inhibition) at 1uM” value is on record?
Answer: 9.77%

Question: How did the “hERG current change (%, negative = inhibition) at 1uM” value turn out when O=C(NCc1ccc2c(c1)OCO2)c1cnc2ccccn2c1=O was run?
Answer: 5.17%

Question: O=C1C2CCCN2C(=O)N1CCN1CCN(c2ccccc2)CC1 (centres unmarked) was tested. Which “hERG current change (%, negative = inhibition) at 1uM” value did it give?
Answer: -10.6%

Question: CCOc1ccc(CN(C)CCc2ccccn2)cc1.O=C(O)C(=O)O was tested. Which “hERG current change (%, negative = inhibition) at 1uM” value did it give?
Answer: -58.8%

Question: For CCOc1ccc(C(=O)CCC(=O)N(CC)CC(=O)NCc2ccc(Cl)cc2)cc1, which “hERG current change (%, negative = inhibition) at 1uM” value is on record?
Answer: -8.36%

Question: With Cc1ccc(S(=O)(=O)N2CCCC2C(=O)NCc2ccco2)cc1 (centres unmarked) as the molecule, how does the “hERG current change (%, negative = inhibition) at 1uM” value read?
Answer: 8.74%
